FBW7 act: human FBW7 E3 ligase activation, primary screen; actives 0.13% (n = 650,000); AID 1259310; Q969H0; AlphaScreen FBW7–phospho-cyclin E peptide binding, activator screen; normalized activity (activation), % at 26.1 µM; in the data active means normalized activity above about 1.9%;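 further: purified mutant Fbw7 with reduced substrate affinity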
TEAD-YAP inh: TEAD-YAP interaction inhibition; HEK-TIYL cells, TEAD-Gal4/YAP UAS-luciferase luminescence; inhibition, % at 9.12 µM; actives 1.4% (n = 640,000); in the data active means inhibition above about 32%;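 further: 0% = median of test compound wells and 100% = reference inhibitor wells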
GPR151 activ: activators of human GPR151. PathHunter beta-arrestin GPR151 cells, luminescence. actives 1% (n = 650,000). activation, % at 11.2 µM; in the data active means activation above about 4.9%;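 further: 0% = median of compound wells and 100% = cells with positive control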
Target sequence (Q8TDV0 whole entry, looked up): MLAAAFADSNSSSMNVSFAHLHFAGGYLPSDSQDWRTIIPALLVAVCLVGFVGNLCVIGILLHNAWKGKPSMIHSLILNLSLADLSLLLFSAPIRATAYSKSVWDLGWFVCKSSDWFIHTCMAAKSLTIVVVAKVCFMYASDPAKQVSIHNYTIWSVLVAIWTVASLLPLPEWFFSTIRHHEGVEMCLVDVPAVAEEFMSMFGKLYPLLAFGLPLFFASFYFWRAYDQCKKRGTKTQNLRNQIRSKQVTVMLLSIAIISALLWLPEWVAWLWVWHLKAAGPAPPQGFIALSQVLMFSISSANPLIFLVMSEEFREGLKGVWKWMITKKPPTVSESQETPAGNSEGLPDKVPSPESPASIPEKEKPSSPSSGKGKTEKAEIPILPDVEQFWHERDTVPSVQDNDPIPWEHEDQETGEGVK
MITF inh: blocks human microphthalmia-associated transcription factor | AID 1259374 | actives 0.91% (n = 650,000) | inhibition, % at 2.6 µM | AlphaScreen MITF homodimerization, bead proximity signal | O75030; in the data active means inhibition above about 50%;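 further: 0% = vehicle wells with protein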
Active calls of the source: *; . = no result given; ! = not active in a repeat. Hits are enriched below; roughly 3.4% of the tested compounds scored in any of these assays.

SMILES | FBW7 act | TEAD-YAP inh | GPR151 activ | MITF inh
COc1cccc(/C=N\NC(=O)c2ccc(C)nc2)c1 | 0.1 | -10.4 | -1.9 | 17.5
COc1ccc(N2C(=O)c3ccc(C(=O)OC4CCCCC4)cc3C2=O)cc1 | 0.0 | -8.3 | 0.7 | -6.1
Cc1nc2sccn2c1CN1CCc2ccc(NC(=O)C3CCCO3)cc2C1 (stereo not drawn) | 0.0 | 37.2* | 1.0 | 12.0
COc1ccc(/C=N/OCC(=O)N2CCCCCC2)cc1 | -0.1 | -2.9 | 0.8 | -3.1
Clc1ccc(OCCOCCn2ccnc2)cc1Cl | -0.1 | -7.9 | 0.1 | 43.0
O=C(NCCCN1CCCC1=O)c1cncc(Nc2ccccn2)c1 | 0.0 | -2.9 | -2.5 | -11.4
O=C(c1cc([N+](=O)[O-])ccc1Cl)N1CCN(C23CC4CC(CC(C4)C2)C3)CC1 | 0.0 | 3.5 | 2.3 | 4.1
Cc1ccc(/C=N/NC(=O)c2ccc3c(c2)OCO3)c(O)c1 | 0.0 | 55.6* | 1.4 | 6.8
N#Cc1c(N2CCCCC2)nc(-c2ccco2)c2c1CCCC2 | 0.3 | 14.0 | 0.0 | 16.1
O=C(Nc1ccccc1)c1cc2cccnc2nc1C(F)(F)F | -0.1 | -5.4 | -2.1 | -5.5
CCCNc1nc(Nc2cc(OC)c(OC)c(OC)c2)nc2nc[nH]c12 | 0.4 | 39.1* | 0.5 | 16.4
Cc1nc2sccn2c(=O)c1CCN1CCC(=C(c2ccc(F)cc2)c2ccc(F)cc2)CC1 | 0.1 | 0.5 | -0.3 | 27.8
Cc1cccn2c(=O)c3cc(C(=O)NC4CCCCC4)c(=N)n(CCCn4ccnc4)c3nc12 | 2.1* | 4.0 | -0.7 | 14.7
CCn1nc(C)cc1C(=O)Nc1nc(-c2ccc(C(C)C)cc2)cs1 | 0.3 | 37.9* | 1.6 | 7.4
CC(=O)Nc1cccc(NC(=O)c2ccc(Br)cc2)c1 | 0.0 | -20.2 | -1.6 | -11.0
Cc1ccc2c(C)nc(Nc3nc(C)c(C)c(=O)[nH]3)nc2c1 | 0.1 | 44.5* | -0.6 | 28.1
O=[N+]([O-])c1ccc(OS(=O)(=O)c2ccc3ccccc3c2)c2ncccc12 | -1.7 | 48.2* | 1.0 | 1.9
COCCN(CCOC)S(=O)(=O)c1ccc(C(=O)Nc2sc3c(c2C#N)CCC3)cc1 | -0.1 | -10.5 | -0.3 | 2.9
COc1ccc(C(=O)Nc2sc3c(c2C(=O)O)CC(C)(C)OC3)cc1OC | -0.1 | 40.1* | 0.1 | -18.2
O=C1CCCC2=C1C(c1cccc([N+](=O)[O-])c1)Nc1ccc(C(=O)c3ccccc3)cc1N2 (stereo not drawn) | -0.1 | 54.2* | 1.7 | 7.8
Cc1ccc2nc(-c3ccc(NC(=O)CSc4nnc(N)s4)cc3)sc2c1 | -0.1 | 58.8* | -2.1 | -6.9
CCN(CC)C(=O)[C@@H]1C[C@H](NCc2ccccc2O)CN1Cc1ccc(Cl)cc1 | 0.0 | -1.7 | -1.0 | -13.7
N#Cc1ccsc1NC(=O)/C=C/c1ccccc1 | 0.1 | 63.5* | -11.5 | -12.6
O=C(Cc1ccc(Br)cc1)Nc1ccc(-c2cn3c(n2)SCC3)cc1 | 0.2 | -6.8 | -0.5 | -3.4
COc1cccc2c1CC(c1nc3ccc(-c4ccnc(N)n4)cc3[nH]1)CO2 (stereo not drawn) | 0.0 | 50.0* | -0.6 | 7.9
SMILES | FBW7 act | TEAD-YAP inh | GPR151 activ | MITF inh
Cc1ccc(C(NC(=O)COc2ccccc2)c2cc(Cl)c3cccnc3c2O)cc1 (stereo not drawn) | -0.1 | 18.8 | -0.3 | 12.2
CC(C)(C)NC(=O)CN1CCN(c2ccc(F)cc2)C1=O | 0.2 | -0.4 | 0.2 | 10.3
COC(=O)C1=C(C)NC(=O)C1(Nc1nc2ccc([N+](=O)[O-])cc2s1)C(F)(F)F (stereo not drawn) | 0.1 | 8.6 | 0.6 | 4.9
CCOC(=O)C1C(=O)C=C(Nc2ccc(OC)cc2)CC1c1ccccc1 (stereo not drawn) | 0.1 | -66.6 | -0.1 | 19.3
CC(C)n1cnc2c(Nc3ccc(N4CCOCC4)cc3)nc(Nc3cnccn3)nc21 | -0.1 | 32.3* | 0.8 | 0.6
CC(C)NC(=O)NC(=O)COc1ccccc1C#N | 0.0 | -34.5 | -0.8 | -4.8
FC(F)(F)c1ccc(Cn2cnc3c(NCc4nc5ccccc5[nH]4)nc(Nc4ccc5ncccc5c4)nc32)cc1 | 0.9 | -5.8 | -0.3 | 5.0
O=[N+]([O-])c1cc([N+](=O)[O-])c2cccnc2c1Oc1ccccc1O | -0.9 | -27.4 | -0.6 | 68.0*
O=C(NC1CCCCCCC1)c1cc(F)c(F)cc1Cl | 0.0 | -52.4 | -1.1 | 0.1
COc1cc(CN2CCN(Cc3cccc(C)c3)CC2)cc(OC)c1OC | -0.6 | -3.7 | -0.2 | 41.9
Cc1ccc(OCC(=O)Nc2ccccc2)c(Br)c1 | 0.0 | 70.3* | 0.3 | 3.6
CCOc1cc(C(NC(C)=O)c2cc([N+](=O)[O-])c3cccnc3c2O)ccc1O (stereo not drawn) | -0.4 | 6.4 | 0.0 | 85.1*
CCOC(=O)c1csc(NC(=O)c2ccc(S(=O)(=O)N3CCc4ccccc43)cc2)n1 | -0.1 | 35.4* | -0.4 | 20.2
Cn1nc(-c2ccc(F)cc2)nc2c(=O)n(C)c(=O)nc1-2 | -0.2 | 89.3* | -8.0 | 18.0
CCOc1cccc(/C=N/NC(=O)c2[nH]nc(-c3ccccc3)c2C)c1O | 0.1 | 48.2* | -1.1 | 12.6
CC(=O)Nc1ccc(OCCC[n+]2ccccc2)cc1 | 1.9* | 4.4 | -1.1 | 9.1
O=C(O)CCc1nc(-c2ccc(Cl)cc2Cl)no1 | -0.1 | -3.8 | 1.0 | 1.2
N#Cc1cc([N+](=O)[O-])ccc1NCc1ccccc1Cl | 0.1 | 4.8 | -0.5 | 1.0
CCc1nccn1CCC(=O)N1CCOc2ccc(CN3CCc4ccccc4C3)cc2C1 | 0.1 | -5.3 | -0.4 | 20.5
Cc1cc2nc(-c3cccc(N)c3C)oc2cc1C | 0.0 | 89.1* | -8.5 | -4.2
N/C(=N\OC(=O)c1cc(Cl)ccc1Cl)c1ccccn1 | 0.8 | 44.3* | -7.1 | 17.9
CC(C)N(CCNc1nc(Nc2ccccn2)nc2c1ncn2C(C)C)C(C)C | 0.1 | 43.0* | -0.3 | -1.3
CC[C@]1(O)C[C@H]2CN(CCc3c([nH]c4ccccc34)[C@@](C(=O)OC)(c3cc4c(cc3OC)N(C=O)[C@H]3[C@@](O)(C(=O)OC)[C@H](C(=O)OC)[C@]5(CC)C=CCN6CC[C@]43[C@@H]65)C2)C1 | -0.1 | . | 0.2 | -4.0
COc1ccc(C(C)=O)cc1COC(=O)CNC(=O)c1ccc(Cl)cc1Cl | 0.1 | 11.3 | 1.3 | 12.0
c1ccc(CN2CCC(NCc3ccc(N4CCOCC4)cc3)CC2)cc1 | -0.1 | -6.3 | 1.2 | 68.1*
CCOC(=O)c1c(Cl)nc(Cl)c(Cl)c1Nc1ccc(OC(F)(F)F)cc1 | 0.2 | 51.1* | -1.0 | -12.9
CCOC(=O)C1CCN(C2CC(=O)N(c3ccc(NC(C)=O)cc3)C2=O)CC1 (stereo not drawn) | -0.1 | 3.3 | 1.4 | 2.0
COc1cccc(OC)c1C(=O)N1CCN(Cc2ccc3ccccc3c2)CC1 | -0.2 | -0.2 | 3.9 | 41.5
O=C(Nc1nc(-c2ccccn2)cs1)c1cncn1-c1ccccc1 | . | . | 0.4 | .
